MITF TRPM1 inh: reduces MITF-dependent TRPM1 promoter luciferase signal; SK-MEL-5 TRPM1 promoter luciferase, 24 h; inhibition, % at 12.5 µM; actives 0.83% (n = 330,000); AID 488899;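 active = mean inhibition across replicates of 60% or more, whatever share of single replicates reaches that level; inconclusive = some that reach 60%, reason not given; inactive = mean inhibition across replicates below 60%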
LMP1 NFkB inh: Epstein-Barr LMP1 NF-kappaB reporter inhibition; LMP1-induced NF-kappaB luciferase reporter cells, luminescence; inhibition, % at 12.5 µM; actives 0.69% (n = 350,000); in the data active = inhibition above about 41%; inconclusive = no clear call, values can overlap the other calls;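 also: 0% = neutral control wells and 100% = reference inhibitor control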
Shn3 3UTR inh: inhibitors of Schnurri-3 3'UTR reporter in osteoblasts; actives 0.52% (n = 360,000); inhibition, % at 12.5 µM; Clone20 osteoblast Shn3 3'UTR firefly luciferase, 24 h;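 active = mean inhibition of at least 75% with every replicate also reaching 75%; inconclusive = mean inhibition at least 75% but some replicate below; inactive = mean inhibition below 75%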;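 also: 0% = median of neutral control wells and 100% = pilot-screen positive control compound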
TWEAK Fn14 block: blocks TWEAK-Fn14 interaction in a reporter cell assay; inhibition, % at 10 µM; TWEAK-stimulated Fn14 reporter cells, luciferase luminescence, 8 h; actives 2% (n = 360,000); in the data active = inhibition above about 50%
TROY signal inh: inhibitors of TROY-dependent NF-kB signaling; Q293 LMP1-TROYcd NF-kB luciferase reporter, 4 h; inhibition, % at 10 µM; actives 0.98% (n = 360,000);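 active = compounds whose plate-normalised and pattern-corrected inhibition of the luciferase reporter signal at the single screening dose is 50% or more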
HIF-2a block: inhibitors of HIF-2a; 786-0 RCC cells HIF-2a reporter, luciferase luminescence, overnight; inhibition, % at 18.8 µM; actives 0.72% (n = 360,000); AID 624352;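 active = inhibition of the luminescence signal of 40% or more relative to plate controls, in a single-dose primary screen at 18.75 µM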
Numbers without * were called inactive; ? = inconclusive; . = no result given. Hits are enriched below; roughly 3.4% of the tested compounds scored in any of these assays.

SMILES | MITF TRPM1 inh | LMP1 NFkB inh | Shn3 3UTR inh | TWEAK Fn14 block | TROY signal inh | HIF-2a block
COc1cccc(C(=O)N/N=C(/CCC(=O)O)c2ccccc2)c1 | -8.3 | -18.5 | -5.6 | -12.4 | -83.8 | -17.2
O=C(Nc1cc(Cl)cc(Cl)c1)Nc1cnccn1 | 6.2 | -1.4 | 12.6 | 19.1 | 24.1 | -10.1
CCCN1CCC(=NNC(=O)c2ccc(Br)o2)CC1 | 4.4 | -1.5 | -24.6 | 20.2 | -31.9 | -3.5
Cc1cccc(OCC(=O)Nc2cc(NC(=O)COc3cccc(C)c3C)cc(C(=O)O)c2)c1C | 19.3 | -0.6 | -1.4 | -17.0 | -8.5 | -30.4
N#Cc1c(Cl)cccc1N1CCCC1 | 0.0 | 1.0 | 3.4 | -16.3 | 7.8 | 13.0
O=C(O)c1cccc(-c2noc(-c3cccc(Cl)c3)n2)c1 | 91.9* | 79.6* | 78.1 | 29.3 | -38.8 | 78.9*
CC(C)[C@H](N[C@@H](C)c1ccccc1)c1c(O)ccc2ccccc12 | 0.9 | 66.1* | 12.8 | 4.6 | 20.0 | 11.3
O=C(Nc1ccc(Cl)cc1)Nc1nnc(CSCc2ccccc2)s1 | 13.5 | 21.5 | 16.3 | 24.7 | -7.3 | 11.6
CC(C(=O)OCC(=O)c1ccc(Br)cc1)N1C(=O)C2C3C=CC(C3)C2C1=O (centres undefined) | -0.7 | -5.3 | -3.4 | 37.0 | 1.1 | 2.5
COc1ccc([C@H]2CC(=O)C=C(c3ccnc4ccc(Cl)cc34)C2)cc1 | 6.2 | 8.7 | 81.2 | 51.9* | 39.2 | 24.6
CCOc1ccc(C(=O)N2CCCC(c3nc(-c4cccs4)no3)C2)cc1 (centres undefined) | -9.3 | -1.9 | -1.8 | 62.8* | 63.6* | -43.1
CCCc1nc(SCC(=O)N2CCC(Cc3ccccc3)CC2)c2c(=O)n(C)c(=O)n(C)c2n1 | 6.8 | 11.2 | 5.8 | 60.7* | 83.2* | -25.3
COc1cc(CN2CCNC(=O)C2CC(=O)NCCCC2CCCC2)cc(OC)c1 (centres undefined) | 3.3 | 0.9 | 0.5 | -9.8 | -1.6 | -27.6
Cc1ccc(O)c(Nc2c3ccccc3nc3ccccc23)c1 | -0.8 | 1.9 | 4.4 | -9.3 | 1.0 | 9.8
Cc1cc(C(=O)COC(=O)c2ccc[nH]c2=O)c(C)n1-c1ccc(F)cc1 | -34.0 | 22.2 | -22.3 | 64.5* | 70.2* | 20.5
CCSC1=C(C#N)C(c2ccc(C)o2)CC(=O)N1 (centres undefined) | 11.8 | 48.7* | -13.8 | -3.1 | -13.8 | 9.1
Cc1cc(C(=O)CCC(=O)NCC2COc3ccccc3O2)c(C)s1 (centres undefined) | 10.1 | -3.2 | -6.0 | -2.0 | 0.1 | 10.0
Cc1ccc(NS(=O)(=O)c2ccccc2F)cc1S(=O)(=O)N1CCCCCC1 | 4.5 | -6.3 | 1.7 | 19.2 | -17.8 | -3.2
CC(=O)c1ccc(N2CCN(Cc3cc(=O)n4c(-c5ccccc5)csc4n3)CC2)cc1 | 10.3 | 7.7 | 25.2 | 17.1 | 11.7 | -6.1
COc1ccc(CNCCC(c2ccc(F)cc2)c2ccc(OC)cc2)cc1 (centres undefined) | 63.5* | -0.3 | 47.3 | -13.1 | 2.8 | 3.3
COc1cc(C2C(C#N)=C(C)NC3=C2C(=O)c2ccccc23)cc(OC)c1OC (centres undefined) | 76.6* | 13.4 | 36.4 | 5.1 | 6.1 | -4.1
CCOC(=O)C1CCN(S(=O)(=O)c2ccc(OC)c(C(=O)N3CCCCC3)c2)CC1 | . | -6.3 | -4.0 | 2.2 | -3.5 | 9.5
O=C1OC(CN(Cc2ccccc2)Cc2ccccc2)CN1N=Cc1ccc([N+](=O)[O-])o1 (centres undefined) | 82.0* | -26.8 | 36.1 | 2.3 | 2.1 | -15.9
Cc1cc(CSc2ccccc2)ccc1NC(=O)c1ccc(CN2CCOCC2)cc1 | 11.6 | 34.7 | 25.1 | 51.6* | 24.1 | 4.2
COc1cccc(C2/C(=C(/O)c3ccc4c(c3)CC(C)O4)C(=O)C(=O)N2c2nnc(C)s2)c1 (centres undefined) | -1.3 | -9.9 | -13.8 | 9.7 | -10.9 | -10.0
SMILES | MITF TRPM1 inh | LMP1 NFkB inh | Shn3 3UTR inh | TWEAK Fn14 block | TROY signal inh | HIF-2a block
O=C1c2ccccc2C(=O)C1c1ccnc2ccccc12 | 36.3 | 13.5 | 42.6 | 99.5* | 42.1 | 23.8
O=[N+]([O-])c1cc([N+](=O)[O-])c2cc3ccccc3nc2c1 | 53.5 | -7.7 | 71.4 | 92.9* | 33.1 | 14.9
c1ccc(-c2nc(-c3ccccn3)nc(-c3ccccn3)n2)nc1 | 23.5 | -3.5 | 4.4 | -1.1 | 3.5 | 9.6
CC(C)(C)C(=O)NC(NC(=S)Nc1sc2c(c1C#N)CCCC2)C(Cl)(Cl)Cl (centres undefined) | 8.6 | 0.8 | 2.2 | -8.6 | 58.9* | -13.7
COc1ccc(N(C(=O)c2ccco2)S(=O)(=O)c2cc(Cl)c(Cl)cc2Cl)cc1 | 1.5 | 3.2 | 15.4 | 25.0 | 53.8* | 3.0
O=C(Nc1cccc(Br)c1)c1ccc(Cl)c(S(=O)(=O)N2CCOCC2)c1 | 19.9 | 6.4 | 31.5 | 77.2* | 45.4 | -106.0
CCn1ncc(/C=C/C(=O)c2ccccc2)c1C | -55.1 | -23.0 | -38.1 | 53.0* | -10.2 | -191.8
Cc1cc(C(=O)N/N=C/c2cc(Br)ccc2OC(=O)c2ccccc2Cl)n[nH]1 | 22.8 | 27.0 | 90.5* | 26.3 | 30.5 | -15.1
COc1ccc(OC)c(CC(=O)Nc2ccc3c(c2)CCC3)c1 | 1.9 | -6.3 | 14.6 | -0.6 | 8.4 | -14.2
Cc1ccc(-c2csc(NC(=O)c3ccc4c(=O)n5c(nc4c3)CCCCC5)n2)cc1 | 32.4 | 28.1 | 18.0 | 70.1* | -25.9 | -18.3
COc1ccc(CN2C[C@H](O)COC[C@@H]3O[C@H](CC(=O)NCc4ccncn4)CC[C@H]32)cc1 | . | . | . | . | . | 13.6
COc1ccc(-c2csc(NC(=O)C3CC(=O)N(Cc4ccccc4)C3)n2)cc1OC (centres undefined) | 14.2 | 8.2 | 16.7 | 89.2* | 8.6 | 4.1
Cc1c(C)n(Cc2ccccc2)c2ncnc(Cl)c12 | 10.5 | 28.6 | 77.3 | 64.9* | 37.5 | 27.2
C[C@@H]1Cn2cnc(C(=O)NCC(=O)OC(C)(C)C)c2C(=O)N1 | . | 1.5 | -12.9 | 2.2 | 3.9 | 0.7
O=C(N/N=C/c1ccc(N2CCOCC2)s1)c1ccc(O)cc1 | . | -25.6 | -12.7 | -9.7 | -22.3 | -46.1
CC(=O)Nc1sc2c(c1C#N)CCCC2 | -9.0 | -3.9 | 12.4 | -23.7 | -41.5 | 10.2
c1ccc(CC2CCN(c3ncnc4sccc34)CC2)cc1 | -1.2 | 23.6 | 90.3* | 30.5 | 2.3 | -65.5
COC(=O)c1c(O)ccc(Oc2ccccc2)c1C(=O)OC | 4.3 | 47.2* | 3.3 | 15.7 | 13.8 | 18.2
CC(=O)c1cccc(NC(=O)Nc2ccc(C(=O)N3CCOCC3)cc2)c1 | -2.0 | 48.6* | 1.0 | 7.5 | 12.1 | 15.3
C1=C\CCC2(OCCO2)C2(CC/1)OCCO2 | . | -7.9 | 11.3 | -8.8 | -3.3 | 14.6
CCC(CC)C(=O)N(C)c1c(C)nc2c(OCc3ccccc3C(=O)OC)cccn12 | . | . | -13.0 | -1.4 | 10.4 | -8.6
CCOC(=O)c1c(CSc2nc(C)cc(C)c2C#N)n(C)c2cc(Br)c(OC(C)=O)cc12 | 40.1 | 50.2* | 77.5 | 60.8* | 27.0 | 12.8
CCOC(=O)c1cc(C)n(-c2ccc(Cl)cc2)c1C | 5.8 | -0.6 | -22.2 | 7.3 | -24.7 | -48.1
NC(=S)Cc1nc2n(n1)Cc1ccccc1-2 | -2.7 | 2.9 | 6.1 | 20.8 | -3.3 | -7.9

Screening results deposited in PubChem by several laboratories.
